Bioassay records (PubChem BioAssay)
HIF-2a inh – HIF-2a reporter inhibitors, primary screen, luminescence, 786-0 RCC cells; inhibition, % at 18.8 µM; 360,000 tested, 0.72% active; 786-0 RCC cells HIF-2a reporter, luciferase luminescence, overnight; AID 624352, 2012;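 active = inhibition of the luminescence signal of 40% or more relative to plate controls, in a single-dose primary screen at 18.75 µM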
KKLEB tox – cytotoxicity in KKLEB CF airway cells, primary screen, cytotoxicity control for CF NF-kB inhibitor project, cell-based, uHTS, fluorescence assay plates; KKLEB CF airway cells viability, ATPlite luminescence, overnight; active compounds read low; cells stimulated with P. aeruginosa culture filtrate; activity change (cytotoxicity), % at 5 µM; 360,000 tested, 0.36% active; AID 602141, 2011;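 active = corrected activity change at or below -50% at 5 µM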
Shn3 3UTR inh – reduction of Shn3 3'UTR firefly luciferase signal, primary screen, Schnurri-3 inhibitor project, cell-based, Clone20 osteoblasts, set 2; Clone20 osteoblast Shn3 3'UTR firefly luciferase, 24 h; inhibition, % at 12.5 µM; 360,000 tested, 0.52% active;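 active = mean inhibition of at least 75% with every replicate also reaching 75%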;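 also: 0% = median of neutral control wells and 100% = pilot-screen positive control compound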
TRPM1 prom inh – inhibitors of MITF-dependent TRPM1 promoter reporter, primary screen, cell-based, SK-MEL-5, single point, luciferase; 330,000 tested, 0.83% active; inhibition, % at 12.5 µM; SK-MEL-5 TRPM1 promoter luciferase, 24 h;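 active = mean inhibition across replicates of 60% or more, whatever share of single replicates reaches that level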
CF NFkB inh – inhibitors of PAF-induced NF-kB signaling, primary screen, cell-based, GFP fluorescence, uHTS; KKLEB NF-kB-GFP reporter, GFP fluorescence overnight; inhibition, % at 5 µM; 360,000 tested, 0.86% active; AID 588850, 2011;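 active = at least 50% inhibition at 5 µM, scaled per plate between neutral and stimulator controls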;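 also: PAF is a Pseudomonas aeruginosa culture filtrate used as stimulus; plate controls were PAF-stimulated DMSO wells for no effect and unstimulated DMSO wells for full effect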
Peg3 prom inh – Peg3 promoter-driven luciferase inhibitors, primary screen, cell-based, HeLa, luciferase luminescence. HeLa PEG-Prom luciferase reporter, overnight. inhibition, % at 20 µM. 360,000 tested, 1.7% active;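 active = inhibition of at least 50% at 20 µM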
* marks the source's active call; other numbers are inactive results; nt = no result shown. A selection: hits, their analogues and other compounds. The true share with any hit is near 2.8%.

SMILES | HIF-2a inh | KKLEB tox | Shn3 3UTR inh | TRPM1 prom inh | CF NFkB inh | Peg3 prom inh
O=C1CC(C(=O)N2CCc3ccccc32)CN1c1ccc(F)cc1 (stereo not drawn) | 2.1 | 3.9 | -8.0 | 10.2 | -5.0 | -5.2
Cc1cc(N2C(=O)C(O)=C(C(=O)c3cc4ccccc4o3)C2c2cccc(Br)c2)no1 (stereo not drawn) | -10.3 | 16.2 | 3.1 | 3.2 | -32.6 | 15.1
Cc1c(Cl)cccc1NS(=O)(=O)c1c(C(=O)N2CCOCC2)c(C)n(C)c1C | 14.8 | 3.3 | -2.3 | 10.0 | 5.7 | -13.3
COC(=O)[C@H](Cc1c[nH]c2ccccc12)NC(=O)NCc1ccc(OC)cc1 | 11.8 | 11.1 | -6.3 | -4.3 | -9.5 | 2.4
Cc1ccc(-c2nnn(CC(=O)N(CCCO)C(C(=O)NC3CCCC3)c3ccc(F)cc3)n2)o1 (stereo not drawn) | 8.2 | 2.7 | -6.2 | -12.4 | -6.8 | -1.5
O=[N+]([O-])c1ccccc1N=Nc1c(O)[nH]c2ccc(F)cc12 | -119.0 | -0.4 | 85.1* | -29.7 | -16.6 | -219.5
CC(C)(C)n1nnnc1C(c1cccs1)N1CCCC2(CCCCC2)C1 (stereo not drawn) | 2.3 | 10.2 | 85.3* | 2.1 | -5.6 | 27.2
O=C(O)C1CCC(CNS(=O)(=O)c2ccccc2)CC1 (stereo not drawn) | 16.9 | 0.4 | 12.3 | -2.7 | 5.3 | 25.0
CCOC(=O)C1C(c2ccc(O)c(O)c2)NC(=S)NC1(O)C(F)(F)F (stereo not drawn) | 6.1 | 0.7 | 11.4 | 9.5 | 2.0 | 6.9
N#Cc1ccc(-c2ccc(Cl)cc2)nc1SCC(=O)c1cccc(Cl)c1 | 16.3 | -16.7 | 15.5 | 24.8 | 9.2 | 85.5*
COc1ccc(-c2c3c(nc4sc5c(Cl)nc(C)nc5c24)CCC3)cc1 | -1.9 | 1.7 | 0.4 | 47.2 | -5.9 | 108.8*
Cc1noc(C)c1CSCC(=O)OCC(=O)Nc1sccc1C#N | 10.6 | 0.3 | -23.3 | 23.3 | 7.3 | 0.6
CCN1CCN(c2ccc(S(=O)(=O)N3CCCCC3)cc2NC(=O)/C=C/c2ccc(F)cc2)CC1 | 3.7 | -12.4 | 18.4 | -3.8 | 6.1 | 17.9
O=C(CCC(=O)N1CCOc2ccc(Cl)cc21)NCCCN1CCC(Cc2ccccc2)CC1 | -10.6 | -21.0 | -15.0 | 6.5 | 34.6 | 74.7*
CN(C)CCCN(C(=O)c1ccc(S(=O)(=O)N2CCc3ccccc3C2)cc1)c1nc2c(F)cccc2s1 | 9.7 | -11.6 | 3.0 | 12.5 | 14.0 | -20.6
O=C(c1ccc2c(c1)OCCO2)C1CCN(S(=O)(=O)c2ccc(F)cc2)CC1 | 19.1 | -2.4 | 28.3 | 1.7 | 10.2 | 55.0*
CCN(CC(=O)NCc1ccc(Cl)cc1)C(=O)C1CCN(S(=O)(=O)c2ccc(OC)c(OC)c2)CC1 | 16.9 | 4.1 | -4.0 | 2.5 | -3.0 | 10.1
Oc1c(C(Nc2cccc(C(F)(F)F)c2)c2ccncc2)ccc2cccnc12 (stereo not drawn) | 12.5 | -10.7 | 97.1* | 64.7* | -25.4 | 17.9
CCCOC(=O)c1ccc(OCC(O)Cn2c(C)nc3ccccc32)cc1 (stereo not drawn) | 16.9 | 5.1 | 89.4* | 33.1 | 6.0 | -13.9
COc1cc(/C=N/NC(=Nc2ccc(C)cc2)c2nc3ccccc3s2)ccc1O | 72.9* | -11.5 | 52.1 | 68.7* | -15.8 | 72.4*
C[C@]12C=CC(=O)C=C1CC[C@@H]1[C@@H]2[C@@H](O)C[C@@]2(C)[C@H]1CC[C@]2(O)C(=O)CO | 23.7 | 26.5 | 4.8 | -17.5 | 73.4* | 6.8
Cc1ccc2[nH]c3c(N4CCN(Cc5ccccc5)CC4)ncnc3c2c1 | 2.4 | -12.8 | 90.2* | 30.4 | -19.8 | 42.5
O=C(N1CCCCC1)N1CCN(C(c2ccccc2)c2ccccc2)CC1 | 17.2 | 11.6 | -4.1 | 0.8 | 7.1 | 18.6
COc1ccc(C(=O)Oc2ccc(F)cc2C(=O)/C=C/c2ccc(OC)c(OC)c2)cc1 | 3.7 | -15.3 | 15.7 | 5.7 | 12.5 | 18.6
Cc1oc2c(c1C(=O)c1ccc(Cl)cc1)C(=O)C(=O)c1ccccc1-2 | 93.8* | -62.2* | 92.5* | 1.2 | 86.2* | 107.0*
SMILES | HIF-2a inh | KKLEB tox | Shn3 3UTR inh | TRPM1 prom inh | CF NFkB inh | Peg3 prom inh
C=CC[n+]1c(-c2ccc(C)cc2)csc1Nc1ccc(NC(C)=O)cc1 | 90.5* | 1.8 | 79.7 | 80.9* | -12.8 | 20.2
Cc1ccc(NC(=O)Cn2c(=O)n(CCCC(=O)NCc3ccco3)c(=O)c3ccccc32)cc1 | 14.0 | -4.8 | -11.2 | 29.9 | 1.8 | 21.3
Cc1ccc(NC(=O)C2CCN(S(=O)(=O)c3ccc4c(c3)CCCC(=O)N4)CC2)c(Br)c1 | -5.8 | -1.3 | 12.8 | 8.2 | 19.7 | -5.1
Cc1sc2ncnc(N3CCN(S(=O)(=O)c4ccc(C(C)(C)C)cc4)CC3)c2c1C | 6.5 | -2.2 | 72.7 | 32.9 | -1.3 | 12.1
CCCCN(Cc1ccccc1)c1ncnc2nc[nH]c12 | -142.4 | 4.6 | -20.8 | nt | 30.6 | -213.0
O=C(NCCc1ccccc1F)C1CC(=O)N(c2ccc3c(c2)OCCO3)C1 (stereo not drawn) | 4.3 | 4.5 | -4.8 | nt | -2.4 | 1.0
Cc1coc2c1C(=O)C(=O)c1c-2ccc2c1CCCC2(C)C | -44.9 | -16.3 | -11.3 | 93.3* | 69.7* | 69.0*
C=CC[n+]1ccc(/C=C2\C=Cc3cc(C)ccc3N2CC)c2ccccc21 | -18.3 | -33.1 | 70.7 | 83.8* | 48.4 | 43.1
CC(C)c1ccc(NC(=O)c2ccc(-c3ccnn3C)c3ccoc23)cc1 | -135.3 | 1.5 | 20.0 | nt | -3.5 | -125.9
O=[N+]([O-])c1ccc(O)c(/C=N/Nc2ccccn2)c1 | -100.3 | -65.1* | 75.0 | 64.7* | 69.0* | 32.5
CCC(C)NC(=O)NCc1ccccc1F (stereo not drawn) | 7.5 | -1.3 | -8.1 | 2.6 | 14.8 | 2.4
COc1cc2sc(-c3ccccc3OC)c(-c3ccc(OCCN4CCCCC4)cc3)c2cc1OC | 19.1 | -29.5 | -11.1 | 24.7 | 18.7 | 89.4*
COc1ccccc1C(=O)Nc1nc(-c2ccc(S(=O)(=O)N3CCOCC3)cc2)cs1 | -11.2 | -10.2 | 88.9* | 81.5* | -17.6 | 95.5*
COc1cc(C(C)=O)ccc1OCC(=O)Nc1ccc(C)c(S(=O)(=O)N2CCCCCC2)c1 | 29.2 | 4.1 | 81.4 | 32.5 | 11.4 | 55.4*
O=C(COC(=O)c1cc(Br)ccc1Cl)NC1CCCC1 | 7.1 | 2.5 | -4.3 | 13.0 | -1.6 | 1.9
C[C@]12CCC(=O)C=C1[C@H](O)C[C@@H]1[C@@H]2[C@@H](O)C[C@@]2(C)[C@H]1CC[C@]2(O)C(=O)CO | 24.4 | 6.6 | -2.0 | -2.1 | 31.2 | -12.2
NC(=S)c1cc2ccc(O)cc2oc1=O | 12.1 | -2.1 | 17.2 | 4.2 | -24.2 | 10.7
CC(=O)Nc1nc(C)c(-c2csc(Nc3cccc([N+](=O)[O-])c3)n2)s1 | -30.8 | -39.3 | 37.3 | 45.2 | 85.5* | 46.7
